# Results as given in PubChem BioAssay (Tox21).
# Inconclusive results are not listed. Unmarked numbers belong to inactive results. Calls come from the whole dose curve; as a rule, active = well fitted activation curve with a large enough effect in the repeat runs; inconclusive = weak or mixed curves; inactive = no such curve, though single readings can be large or run the other way.
# Experiment: qHTS assay to identify small molecule agonists of the estrogen related receptor signaling pathway with the pleiotropic PPARgamma coactivator (PGC) (AID 1224823)
# Conditions: ERR/PGC reporter cell line, luciferase agonist mode; series mostly up to 46.1 µM; activation: at the top concentration
# Method in brief: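 Luminescence from One-Glo reagent (30 min, room temperature) was read after 18 h compound treatment at 37 C of PGC/ERR cells plated 6 h beforehand; compounds delivered in DMSO by pin tool.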
# % is set by controls: 0 for no effect and ±100 for the full control effect.
row,SMILES,activation
1,CCCN(CCC)CCc1ccc(O)c(O)c1,-3.13%
2,Clc1cc(I)cc(Cl)c1NC1=NCCN1,3.36%
3,O=C(O)[C@@H]1CCN1,2.22%
4,C[N+]1(C)CCc2cc3c(cc2[C@H]1[C@@H]1OC(=O)c2c1ccc1c2OCO1)OCO3,-3.35%
5,NCCc1ccc(S(=O)(=O)F)cc1,-3.47%
6,C[N+](C)(C)CC#CCN1CCCC1=O,-5.51%
7,CCCN1CCC[C@@H](c2cccc(O)c2)C1,1.53%
8,NCCc1c[nH]c2ccccc12,3.19%
9,COc1ccc2[nH]c3c(c2c1)CCNC3,-1.65%
10,COc1ccc2c(c[n+](C)c3c4cc5c(cc4ccc23)OCO5)c1OC,-32.8%
11,C[C@H]1C2Cc3ccc(O)cc3[C@@]1(C)CCN2CC1CC1,-0.535%
12,NC(=NCCC[C@H](N)C(=O)O)N[N+](=O)[O-],-3.18%
13,Oc1ccc2c3c1O[C@H]1c4[nH]c5c(c4C[C@@]4(O)[C@@H](C2)N(CC2CC2)CC[C@]314)C[C@@]1(O)[C@H]2Cc3ccc(O)c4c3[C@@]1(CCN2CC1CC1)[C@H]5O4,-1.8%
14,Cc1sc2ccccc2c1CC1=NCCN1,1.47%
15,Nc1ncnc2c1ncn2[C@@H]1O[C@H](COP(=O)(O)CP(=O)(O)OP(=O)(O)O)C(O)[C@H]1O (stereo partly drawn),3.68%
16,CC(C)(C)OC(=O)NC1[C@H]2CNC[C@@H]12 (stereo partly drawn),-20.8%
17,C[N+]1(C)CCN(c2ccccc2)CC1,-0.757%
18,CS(=N)(=O)CC[C@H](N)C(=O)O (stereo partly drawn),3.76%
